# Values without a mark were called inactive. No rule for the calls is given here.
# Target: Pantothenate synthetase (Mycobacterium tuberculosis (strain ATCC 25618 / H37Rv)) (UniProt P9WIL5)
# Experiment: Recombinant Mtb pantothenate synthetase (PanC) inhibitors, coupled enzyme, confirmatory (AID 375);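 also: 0% = full reaction with vehicle and 100% = no enzyme background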
# Conditions: coupled enzyme assay; at 10 µM, stronger effect = higher value
# Sequence of Pantothenate synthetase (Mycobacterium tuberculosis (strain ATCC 25618 / H37Rv)) (P9WIL5 whole entry, looked up): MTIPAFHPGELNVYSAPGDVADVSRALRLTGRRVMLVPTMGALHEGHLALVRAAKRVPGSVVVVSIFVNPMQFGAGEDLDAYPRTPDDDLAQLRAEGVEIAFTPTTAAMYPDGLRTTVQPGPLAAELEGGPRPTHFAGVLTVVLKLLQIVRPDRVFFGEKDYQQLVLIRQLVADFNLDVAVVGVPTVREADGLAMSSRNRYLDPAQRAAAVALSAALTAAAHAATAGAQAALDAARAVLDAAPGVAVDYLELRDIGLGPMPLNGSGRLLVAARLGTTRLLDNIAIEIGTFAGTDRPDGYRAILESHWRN
row,SMILES,inhibition
1,CC(=O)c1ccccc1OCCn1nnc(-c2ccc(C)cc2)n1,0%
2,O=C(NCCN1CCOCC1)c1csc2c1CCCC2,0%
3,CCn1cc(SCC(=O)Nc2cc(C)on2)c2ccccc21,0%
4,CCOC(=O)N1CCN(C(=O)c2ccc(CS(=O)(=O)c3ccc(OC)cc3)o2)CC1,1%
5,COc1ccc(-c2noc(CCCOc3ccccc3)n2)cc1OC,7%
6,CN1CCN(c2ccc(Cl)cc2NC(=O)c2cccc(S(=O)(=O)N(C)C)c2)CC1,1%
7,O=C1COc2ccc(C(=O)COC(=O)CCc3ccc(S(=O)(=O)N4CCOCC4)cc3)cc2N1,8%
8,CC1=Nn2c(nnc2-c2ccccn2)SC1,7%
9,O=C(C1CCN(c2nnnn2-c2ccccc2)CC1)N1CCN(c2ccccc2)CC1,0%
10,Cc1cc(Cl)ccc1OCC(=O)Nn1c(C)ccc1C,0%
11,COc1cc(C)c(N)cc1C(C)C,2%
12,CC1(C)CC(=O)CC(=Nc2ccc(C(=O)O)cc2)C1,8%
13,O=C1OC(N2CCN(c3ccccn3)CC2)c2ccccc21 (stereo not drawn),0%
14,CN1C(=S)SC(C)(NO)C1(C)C (stereo not drawn),0%
15,CC(C)C(=O)Nc1ccc(-c2nc3cccnc3o2)cc1,2%
16,Cn1c(CN2CCOCC2)nc2cc(NC(=O)c3ccccc3Cl)ccc21,5%
17,COC(=O)Cn1cc(C(=O)c2cccs2)c2ccccc21,0%
18,Nn1c(CSc2nc3ccccc3o2)nnc1CSc1nc2ccccc2o1,0%

# — PubChem BioAssay
